# Laboratory results taken from the supplement of paper PMC7411054.
# Where a name gives a salt, the structure may show the parent alone.
# Tests used:
# Conditions in all cases: treatment time: 24 h
# [1] = system: A549-ACTB-RAB5A; assay: lowest phenotypically active concentration; higher = less potent
# Method in brief: (§1)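 Each of fifteen gene-edited A549, HepG2 and WPMY1 reporter lines, marked with BFP for segmentation and GFP and RFP/FusionRed, was treated in four wells at 0.3, 1, 3 or 9 µM for 24 h prior to live imaging. Normalisation of per-well live-cell features used solvent control wells. Deviation needed ≥3 of 4 wells beyond the 95th percentile of control Euclidean distances, and reproducibility needed a median replicate Pearson correlation above the 95th percentile of non-replicates. Both were required for phenotypic activity.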
# [2] = system: A549-GM130-SQSTM1; assay: as above
# Method in brief: as §1
# [3] = system: A549-TP53BP1-CLTA; assay: as above
# Method in brief: as §1
# [4] = system: A549-TUBA1B-RELA; assay: as above
# Method in brief: as §1
# [5] = system: HepG2-TP53BP1-CLTA; assay: as above
# Method in brief: as §1
# [6] = system: A549-ACTB-RAB5A; assay: phenotypically active (imaging signature differs from DMSO and reproducible) at any of 0.3-9 uM (binary (1 = active, 0 = inactive)); higher = active
# Method in brief: as §1
# [7] = system: A549-CANX-COX4; assay: as above
# Method in brief: as §1
# [8] = system: A549-GM130-SQSTM1; assay: as above
# Method in brief: as §1
# [9] = system: A549-TP53BP1-CLTA; assay: as above
# Method in brief: as §1
# [10] = system: A549-TUBA1B-RELA; assay: as above
# Method in brief: as §1
# [11] = system: HepG2-ACTB-RAB5A; assay: as above
# Method in brief: as §1
# [12] = system: HepG2-CANX-COX4; assay: as above
# Method in brief: as §1
# [13] = system: HepG2-GM130-SQSTM1; assay: as above
# Method in brief: as §1
# [14] = system: HepG2-TP53BP1-CLTA; assay: as above
# Method in brief: as §1
# [15] = system: HepG2-TUBA1B-RELA; assay: as above
# Method in brief: as §1
# [16] = system: WPMY1-ACTB-RAB5A; assay: as above
# Method in brief: as §1
# [17] = system: WPMY1-CANX-COX4; assay: as above
# Method in brief: as §1
# [18] = system: WPMY1-GM130-SQSTM1; assay: as above
# Method in brief: as §1
# [19] = system: WPMY1-TP53BP1-CLTA; assay: as above
# Method in brief: as §1
# [20] = system: WPMY1-TUBA1B-RELA; assay: as above
# Method in brief: as §1
SMILES,lowest phenotypically active concentration [1],lowest phenotypically active concentration [2],lowest phenotypically active concentration [3],lowest phenotypically active concentration [4],lowest phenotypically active concentration [5],phenotypically active [6],phenotypically active [7],phenotypically active [8],phenotypically active [9],phenotypically active [10],phenotypically active [11],phenotypically active [12],phenotypically active [13],phenotypically active [14],phenotypically active [15],phenotypically active [16],phenotypically active [17],phenotypically active [18],phenotypically active [19],phenotypically active [20]
C[C@H]1O[C@@H](O[C@H]2[C@@H](O)C[C@H](O[C@H]3[C@@H](O)C[C@H](O[C@H]4CC[C@@]5(C)[C@H](CC[C@@H]6[C@@H]5CC[C@]5(C)[C@@H](C7=CC(=O)OC7)[C@@H](O)C[C@]65O)C4)O[C@@H]3C)O[C@@H]2C)C[C@H](O)[C@@H]1O [Gitoxin],≤ 0.3 µM,≤ 0.3 µM,≤ 0.3 µM,≤ 0.3 µM,≤ 0.3 µM,1 (active),1 (active),1 (active),1 (active),1 (active),1 (active),1 (active),1 (active),1 (active),1 (active),1 (active),1 (active),1 (active),1 (active),1 (active)
CCCCCC[C@H]1C(=O)O[C@H](C)[C@H](NC(=O)c2cccc(NC=O)c2O)C(=O)O[C@@H](C)[C@@H]1OC(=O)CC(C)C [antimycin a],≤ 0.3 µM,≤ 0.3 µM,≤ 0.3 µM,≤ 0.3 µM,≤ 0.3 µM,1 (active),1 (active),1 (active),1 (active),1 (active),1 (active),1 (active),1 (active),1 (active),1 (active),1 (active),1 (active),1 (active),1 (active),1 (active)
COc1cc([C@@H]2c3cc4c(cc3[C@H](O)[C@H]3COC(=O)[C@H]23)OCO4)cc(OC)c1OC [Podophyllotoxin],≤ 0.3 µM,≤ 0.3 µM,≤ 0.3 µM,≤ 0.3 µM,1 µM,1 (active),1 (active),1 (active),1 (active),1 (active),1 (active),1 (active),1 (active),1 (active),1 (active),1 (active),1 (active),1 (active),1 (active),1 (active)
C[C@]12C/C(=C\O)C(=O)C[C@@H]1CC[C@@H]1[C@@H]2CC[C@@]2(C)[C@H]1CC[C@]2(C)O [oxymetholone],9 µM,,,,,1 (active),0 (inactive),0 (inactive),0 (inactive),0 (inactive),0 (inactive),0 (inactive),0 (inactive),0 (inactive),0 (inactive),0 (inactive),0 (inactive),0 (inactive),0 (inactive),0 (inactive)
CC(C)(C)c1cc(C=C(C#N)C#N)cc(C(C)(C)C)c1O [Malonoben],1 µM,≤ 0.3 µM,3 µM,1 µM,1 µM,1 (active),1 (active),1 (active),1 (active),1 (active),1 (active),1 (active),1 (active),1 (active),1 (active),1 (active),1 (active),1 (active),1 (active),1 (active)
N#CC(O[C@@H]1O[C@H](CO[C@@H]2O[C@H](CO)[C@@H](O)[C@H](O)[C@H]2O)[C@@H](O)[C@H](O)[C@H]1O)c1ccccc1 (stereo not given in full) [Amygdalin],,,,,,0 (inactive),0 (inactive),0 (inactive),0 (inactive),0 (inactive),0 (inactive),0 (inactive),0 (inactive),0 (inactive),0 (inactive),0 (inactive),0 (inactive),0 (inactive),0 (inactive),0 (inactive)
O=P1(NCCCl)OCCCN1CCCl (stereo not given) [ifosfamide],,,,,,0 (inactive),0 (inactive),0 (inactive),0 (inactive),0 (inactive),0 (inactive),0 (inactive),0 (inactive),0 (inactive),0 (inactive),0 (inactive),0 (inactive),0 (inactive),0 (inactive),0 (inactive)
COc1ccc2c3c1O[C@H]1C(=O)CC[C@H]4[C@@H](C2)N(C)CC[C@]314 [hydrocodone],,,,,,0 (inactive),0 (inactive),0 (inactive),0 (inactive),0 (inactive),0 (inactive),0 (inactive),0 (inactive),0 (inactive),0 (inactive),0 (inactive),0 (inactive),0 (inactive),0 (inactive),0 (inactive)
C=C1[C@@H](O)C2C=CC[C@H](C)C(=O)[C@](C)(O)C=C[C@@H](OC(C)=O)[C@]23C(=O)N[C@H](Cc2ccccc2)[C@@H]3[C@@H]1C (stereo not given in full) [Cytochalasin D],≤ 0.3 µM,≤ 0.3 µM,≤ 0.3 µM,≤ 0.3 µM,≤ 0.3 µM,1 (active),1 (active),1 (active),1 (active),1 (active),1 (active),1 (active),1 (active),1 (active),1 (active),1 (active),1 (active),1 (active),1 (active),1 (active)
NC(=O)CS(=O)C(c1ccccc1)c1ccccc1 (stereo not given) [modafinil],,,,,,0 (inactive),0 (inactive),0 (inactive),0 (inactive),0 (inactive),0 (inactive),0 (inactive),0 (inactive),0 (inactive),0 (inactive),0 (inactive),0 (inactive),0 (inactive),0 (inactive),0 (inactive)
N[C@@H]1C[C@H]1c1ccccc1 [Tranylcypromine hydrochloride],,,,,,0 (inactive),0 (inactive),0 (inactive),0 (inactive),0 (inactive),0 (inactive),0 (inactive),0 (inactive),0 (inactive),0 (inactive),0 (inactive),0 (inactive),0 (inactive),0 (inactive),0 (inactive)
COc1ccc(CCN2CCC(Nc3nc4ccccc4n3Cc3ccc(F)cc3)CC2)cc1 [astemizole],1 µM,≤ 0.3 µM,3 µM,1 µM,3 µM,1 (active),1 (active),1 (active),1 (active),1 (active),1 (active),1 (active),1 (active),1 (active),1 (active),1 (active),1 (active),1 (active),1 (active),1 (active)
COc1cc2c(c(OC)c1OC)-c1ccc(OC)c(=O)cc1[C@@H](NC(C)=O)CC2 [colchicine],≤ 0.3 µM,≤ 0.3 µM,≤ 0.3 µM,9 µM,≤ 0.3 µM,1 (active),1 (active),1 (active),1 (active),1 (active),1 (active),1 (active),1 (active),1 (active),1 (active),1 (active),1 (active),1 (active),1 (active),1 (active)
CCn1cnc2c(Nc3cccc(Cl)c3)nc(N[C@H]3CCCC[C@H]3N)nc21,1 µM,1 µM,1 µM,1 µM,1 µM,1 (active),1 (active),1 (active),1 (active),1 (active),1 (active),1 (active),1 (active),1 (active),1 (active),1 (active),1 (active),1 (active),1 (active),1 (active)
CCCCCOc1ccc(C(=O)c2cccc3ccccc23)c2ccccc12,,,,,,0 (inactive),0 (inactive),0 (inactive),0 (inactive),0 (inactive),0 (inactive),0 (inactive),0 (inactive),0 (inactive),0 (inactive),0 (inactive),0 (inactive),0 (inactive),0 (inactive),0 (inactive)
CCN(C(C)=O)c1cccc(-c2ccnc3c(C#N)cnn23)c1 [zaleplon],,,,,,0 (inactive),0 (inactive),0 (inactive),0 (inactive),0 (inactive),0 (inactive),0 (inactive),0 (inactive),0 (inactive),0 (inactive),0 (inactive),0 (inactive),0 (inactive),0 (inactive),0 (inactive)
O=C1CN=C(c2ccccc2)c2cc(Cl)ccc2N1CC(F)(F)F [halazepam],,,,,,0 (inactive),0 (inactive),0 (inactive),0 (inactive),0 (inactive),0 (inactive),0 (inactive),0 (inactive),0 (inactive),0 (inactive),0 (inactive),0 (inactive),0 (inactive),0 (inactive),0 (inactive)
CC(C)C[C@H](CN)CC(=O)O [pregabalin],,,,,,0 (inactive),0 (inactive),0 (inactive),0 (inactive),0 (inactive),0 (inactive),0 (inactive),0 (inactive),0 (inactive),0 (inactive),0 (inactive),0 (inactive),0 (inactive),0 (inactive),0 (inactive)
C[C@]12CC[C@H](O)C[C@H]1CC[C@@H]1[C@@H]2C[C@@H](O)[C@]2(C)[C@@H](C3=CC(=O)OC3)CC[C@]12O [Digoxigenin],≤ 0.3 µM,≤ 0.3 µM,≤ 0.3 µM,≤ 0.3 µM,1 µM,1 (active),1 (active),1 (active),1 (active),1 (active),1 (active),1 (active),1 (active),1 (active),1 (active),1 (active),1 (active),1 (active),1 (active),1 (active)
COc1cc2c(c(OC)c1OC)-c1ccc(O)c(=O)cc1[C@@H](N)CC2 [Trimethylcolchicinic acid],9 µM,9 µM,9 µM,9 µM,,1 (active),1 (active),1 (active),1 (active),1 (active),0 (inactive),1 (active),0 (inactive),0 (inactive),1 (active),0 (inactive),0 (inactive),0 (inactive),0 (inactive),0 (inactive)
